Screening results: PubChem, Paczesny and Yang Labs, IUPUI and University of Michigan
The entries come from a sample that favours hits as a whole.
ST2 inh: IL1RL1 inhibition; Q01638; AlphaLISA ST2-Fc/biotin-IL-33 interaction, 1 h; inhibition, % for hits at 17 µM; hit rate 2.3% among 78,000; AID 1259354; in the data active means inhibition above about 30%
Target sequence (Q01638 whole entry, looked up): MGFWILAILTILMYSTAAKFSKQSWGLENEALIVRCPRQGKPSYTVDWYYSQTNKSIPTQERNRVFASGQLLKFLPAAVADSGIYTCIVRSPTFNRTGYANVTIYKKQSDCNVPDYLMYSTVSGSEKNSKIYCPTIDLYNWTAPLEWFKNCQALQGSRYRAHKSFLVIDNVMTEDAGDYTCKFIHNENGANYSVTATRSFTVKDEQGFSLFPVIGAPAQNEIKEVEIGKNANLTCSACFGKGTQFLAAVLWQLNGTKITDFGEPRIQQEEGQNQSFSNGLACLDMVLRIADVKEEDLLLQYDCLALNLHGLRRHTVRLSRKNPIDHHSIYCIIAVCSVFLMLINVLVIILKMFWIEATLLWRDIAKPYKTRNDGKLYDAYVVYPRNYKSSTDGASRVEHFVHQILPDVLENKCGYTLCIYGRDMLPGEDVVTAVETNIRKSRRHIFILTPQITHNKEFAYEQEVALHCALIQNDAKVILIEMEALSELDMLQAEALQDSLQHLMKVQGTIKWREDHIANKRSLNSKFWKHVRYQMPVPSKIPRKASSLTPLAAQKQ
Each line names hits and unclear results; the compound was inactive in the other large screens; ! = repeats disagree.

COc1ccc(-c2csc(/C(C#N)=C/c3ccc(Cl)cc3)n2)cc1	ST2 inh 34%
C=C(C)COc1ccc(C(=O)NCCc2cn3ccccc3n2)cc1	none
C=CCSC1=C(C#N)C(c2ccccc2)C(C(=O)OC)C(=O)N1 (stereo not given)	none
N#Cc1c(N2C(=O)Nc3cc(Cl)c(Cl)cc3N2O)sc2c1CCCC2	none
O=C(CC1Sc2ccc(C(F)(F)F)cc2NC1=O)Nc1ccc(Cl)cc1 (stereo not given)	none
CN(C)c1nc2c(c(N(C)C)n1)CCN(C(=O)c1cccc3c1OCC3)C2	none
CC1(C)CC1(C(=O)NCCc1nnc(N)s1)c1cccs1 (stereo not given)	none
O=C(c1ccc(F)c(F)c1)N1CCN=C1SCc1ccccc1Cl	none
Brc1ccc(Nc2nc(-c3ccccn3)cs2)cc1	none
Cc1sc2ncnc(Oc3ccc4ccc(=O)oc4c3)c2c1C	none
C[C@@H]1C(=O)O[C@H]2[C@H]1CC[C@@]1(C)Cc3sc(Nc4ccc(C(=O)O)cc4)nc3[C@@H](C)[C@H]21	ST2 inh 85%
Cc1ccc2c(c1)c1c(n2CCC#N)CCN(C)C1	ST2 inh 42%
CCc1ccc(NC(=O)C2CCCN2S(=O)(=O)c2cc3c(cc2C)NC(=O)CO3)cc1 (stereo not given)	none
CCOc1ccc(-c2nc3s/c(=C\c4ccc(OC)cc4)c(=O)n3n2)cc1	none
CC(=O)N(CN1C(=O)C2C3C=CC(C3)C2C1=O)c1ccccc1C (stereo not given)	none
COc1ccc(/C=C2\C=C(c3ccc(Cl)cc3)OC2=O)c(C)c1	none
Cc1ccc(C)c(Cn2nnc(C(=O)NCc3ccc4c(c3)OCO4)c2N)c1	none
Cc1nn(-c2ccccc2)c2c1C(c1ccc([N+](=O)[O-])o1)C(C#N)=C(N)O2 (stereo not given)	ST2 inh 39%
c1ccc2sc([C@H]3CCNC3)nc2c1	ST2 inh 32%
CN1C(=O)C(=Cc2ccccc2OCc2ccccc2F)C(=O)N(C)C1=O	none
CN1N=Nc2ccc(Br)cc2C1c1ccccc1 (stereo not given)	none
COc1cccc(Nc2nc(-c3ccc(F)cc3)cs2)c1	none
CC(C)(C)c1ccc(C(=O)Nc2ccc(S(=O)(=O)N3CCCC3)cc2)cc1	none
COc1ccc(-c2ccc3c(c2)CNCC3)c2cccnc12	none
CCOc1c(O)ccc(/C=C2\C(=O)Nc3ccc(Br)cc32)c1[N+](=O)[O-]	none
CCOc1ccc(C2CC(c3ccccc3)n3nc(N)nc3N2)cc1 (stereo not given)	none
CCOC(=O)c1c(-c2ccccc2)csc1NC(=O)CCCn1nc([N+](=O)[O-])cc1C	none
Cc1ccc(N2C(=O)S/C(=C\c3ccc(O)cc3)C2=O)cc1	none
Cc1nc2c(ccc3nc(NC(=O)c4ccc(C#N)cc4)sc32)s1	ST2 inh 35%
O=C(CSc1nc2ccccc2o1)Nc1ccccc1	none
Cc1cccc(N(CC(=O)Nc2ccccc2Cl)S(=O)(=O)c2ccccc2)c1C	none
CCOC(=O)c1sc(=Nc2ccccc2)n(-c2ccccc2)c1C	none
O=[N+]([O-])c1ccc(N2CCN(Cc3cccnc3)CC2)cc1	none
CCn1cc(-c2c(-c3ccccc3)ncn2CCNc2cccnc2)c(C)n1	none
CCc1[nH]c2c(CNC(=O)C(C)Cn3cccn3)cc(C)cc2c1C (stereo not given)	none
Cc1nc2ccccc2c2c1C(=O)N(Cc1cccnc1)C2=O	none
Cn1c(=O)c2c(nc(SCC(=O)Nc3ccc4c(c3)OCO4)n2Cc2ccccc2)n(C)c1=O	none
OCCCn1c(-c2ccc(F)cc2)csc1=Nc1ccc(Cl)cc1	ST2 inh 46.0%
C=C(C(=O)OC1CC2(C)C(O)CCC(O)(CO)C2C(O)C1C(=C)C(=O)OC)C(O)CO (stereo not given)	none
COc1ccc(CCC(=O)Nc2ccc(Cl)c(N3CCCS3(=O)=O)c2)cc1	none
Cc1ccc(/C=C2\CS/C(=C\c3ccc(C)o3)C2=O)o1	ST2 inh 60%
O=C(NCCSCc1ccco1)c1ccc(Br)cc1	none
O=C(Nc1c(C(=O)O)oc2ccccc12)c1ccccc1	none
Cc1cccc(C)c1N=C1C(=O)Nc2ccc(Br)cc21	none
O=C(Nc1ccc(N2CCCC2)cc1)c1ccccc1F	ST2 inh 68%
O=C(O)CCCC(=O)Nc1ccc(C(=O)O)cc1	none
CCCOc1cccc(C(=O)Nc2ccccc2Cl)c1	none
COc1cccc(-n2cc(CNc3nc(N(C)C)nc4c3CCNC4)cn2)c1	none
CNC(=O)c1ccc(CNC(=O)c2cccc(-c3ccccc3OC)c2)o1	none
CCOC(=O)c1c(C)oc2ccc(OC(=O)c3ccc(OC)cc3)cc12	none
COC(=O)[C@@H](NC1CCN(c2ccc(NC(=O)c3cnccn3)cc2)CC1)c1ccccc1	none
O=C(Nc1nc(-c2ccccn2)cs1)c1cccc(Oc2ccccc2)c1	none
COC(=O)c1c(NC(=O)C(C)C)sc(C(N)=O)c1C	none
COc1ccccc1Oc1nc2c(c(=O)n(C)c(=O)n2C)n1Cc1ccccc1F	ST2 inh 31%
Cc1ccc(/C=c2\sc3nnc(-c4ccccc4Cl)n3c2=O)o1	ST2 inh 37.0%
CCC1(CC)CCN(C(=O)c2nnc(COC)o2)C1	none
CCN1CCN(C(=O)CCC2CCN(CC3=CC[C@H]4C[C@@H]3C4(C)C)CC2)CC1	none
O=C(COc1ccccc1)N1CCN(c2ccc([N+](=O)[O-])c(NCCc3ccccc3)c2)CC1	ST2 inh 33%
O=[N+]([O-])c1ccccc1CN1CCN(Cc2ccccn2)CC1	none
CC(C)Cn1c(Br)nc2c1c(=O)[nH]c(=O)n2C	none
CCOCCCNC(=O)c1cc2cc3cc(OC)ccc3nc2o1	none
COc1ccc(CCNc2oc(COc3ccccc3C)nc2C#N)cc1OC	ST2 inh 38.0%
Cc1ccc([C@@H]2Nc3c(F)cccc3[C@@H]3C=CC[C@@H]32)cc1	none
Oc1cccc(C=Nc2ccc(Cl)c(Cl)c2)c1O	none
c1ccc(CCc2nc(-c3ccc4n[nH]nc4c3)n(-c3ccccn3)n2)cc1	none
COc1ccc2nc3oc(C(=O)Nc4cc(Cl)ccc4OC)cc3cc2c1	none
Cc1ccccc1Oc1ccc(N2C(=O)C3C4C=CC(C4)C3C2=O)cc1 (stereo not given)	none
Cc1ccc(N2C(=O)c3cccnc3C2=O)c(C)c1	none
CCCOc1c(CNC(=O)C2CC3(CCNCC3)CN2)cccc1OC (stereo not given)	none
COc1ccccc1/C=C/C1=NC(=C\c2ccc(C)cc2)/C(=O)O1	ST2 inh 38%
C=CCC(=O)N1CCOC(Cc2ccccc2)C1 (stereo not given)	none
N#CC1=C(N)Oc2n[nH]c(-c3ccc(Cl)cc3)c2C12C(=O)N(CC(=O)O)c1ccccc12 (stereo not given)	none
CC1(C)CC(N2C(=O)OC(C)([C@H]3CC4C=CC3C4)C2(C)O)CC(C)(C)N1 (stereo not given in full)	ST2 inh 98.0%
Cn1cc(C(=O)NCc2ccc3c(c2)OCO3)c2c3ccccc3n(C)c2c1=O	none
Cc1ccc(S(=O)(=O)N2CCN(c3ccccc3)CC2)cc1[N+](=O)[O-]	ST2 inh 40%
CCc1c(C)sc(NC(=O)c2noc3c2CCc2ccccc2-3)c1C#N	none
CCOc1ccc(Br)cc1/C=C1\NC(=O)N(Cc2ccc(Cl)cc2)C1=O	none
Cc1ccc([N+](=O)[O-])cc1N1C(=O)/C(=C\c2ccccc2)N=C1c1ccccc1	ST2 inh 40.0%
c1nc(Nc2ccc(N3CCCCC3)cc2)c2c3c(sc2n1)CCCC3	ST2 inh 58.0%
CC(=O)N1CCN(c2ccc([N+](=O)[O-])c(NC(C)C34CC5CC(CC(C5)C3)C4)c2)CC1 (stereo not given)	none
CC(=O)Nc1ccc(NC(=O)c2cc(Cl)ccc2Cl)cc1	none
CN1CC2(CCN(Cc3nccn3C)CC2)CC1C(=O)O (stereo not given)	none
CC(C)NC(=O)c1cc2c(=O)n3ccccc3nc2n1C	none
N#Cc1ccccc1-c1nc2c3c(c(N)ccc3n1)C(=O)c1ccccc1-2	ST2 inh 42.0%
COc1ccccc1/C=C/C1=NC(=C\c2cc(Br)cs2)/C(=O)O1	none
COc1cc(C2Oc3ccccc3C=C2[N+](=O)[O-])ccc1OCc1ccccc1 (stereo not given)	ST2 inh 46.0%
O=C1CC(c2ccccc2)CC2=C1C(c1cccc(Br)c1)Nc1ccccc1N2 (stereo not given)	none
CCOc1ccccc1/C=C1\N=C(c2ccc(Cl)cc2)OC1=O	none
C[C@@H]1O[C@@H](c2c(O)c([C@@H]3O[C@H](CO)[C@@H](O)[C@H](O)[C@H]3O)c(O)c3c(=O)cc(-c4ccc(O)cc4)oc23)[C@H](O)[C@H](O)[C@H]1O	none
